Test results taken from publication PMC7862700, “An all-to-all approach to the identification of sequence-specific readers for epigenetic DNA modifications on cytosine”.

Experiments:
Test in all cases: DAPPL (digital affinity profiling via proximity ligation, sequencing); 10 mM Tris-HCl pH 7.5, 50 mM NaCl, 1 mM DTT, 4% glycerol, room temperature, 30 min; GST-TFs on glutathione beads, 16-mer random dsDNA library, 0.1% formaldehyde crosslink after washing; high values mean tight binding
FEV = molecular target: T1, FEV (Homo sapiens, UniProt Q99581 1-238); details: protein: recombinant; tags: N-terminal GST; dsDNA, one strand shown
T1 sequence: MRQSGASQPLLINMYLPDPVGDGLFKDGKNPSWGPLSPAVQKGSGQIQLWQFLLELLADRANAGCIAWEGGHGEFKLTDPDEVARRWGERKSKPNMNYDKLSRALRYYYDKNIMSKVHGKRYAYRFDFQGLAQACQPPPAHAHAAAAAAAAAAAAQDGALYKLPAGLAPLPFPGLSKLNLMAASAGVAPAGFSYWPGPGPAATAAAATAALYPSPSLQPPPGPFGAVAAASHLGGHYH
Procedure, shortened: (§1)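 In yeast, human transcription factors were expressed with a GST fusion, then pulled down on glutathione beads and given DNA barcodes. Pooled with a tag-only sample, they were exposed to 200 nmole of a 16-mer random double-stranded DNA library (Tris/NaCl/DTT/glycerol buffer, room temperature, 30 min), washed, crosslinked with 0.1% formaldehyde, proximity-ligated using BsaI/T4 ligase for 1 h at 37 °C, PCR-amplified and read on an Illumina NextSeq500. Each hexamer's frequency of reads for a factor, divided by the matching frequency for the tag-only sample, gives the binding signal.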

ETV5 = ETV5 (Homo sapiens, UniProt P41161 1-510); details: protein: recombinant; tags: N-terminal GST; dsDNA, one strand shown
Procedure, shortened: as §1

HSF1 = HSF1 (Homo sapiens, UniProt Q00613 1-529); details: protein: recombinant; tags: N-terminal GST; chain copies: 3; dsDNA, one strand shown
Procedure, shortened: as §1

SPIC = molecular target: T2, SPIC (Homo sapiens, UniProt Q8N5J4 1-248); details: protein: recombinant; tags: N-terminal GST; dsDNA, one strand shown
T2 sequence: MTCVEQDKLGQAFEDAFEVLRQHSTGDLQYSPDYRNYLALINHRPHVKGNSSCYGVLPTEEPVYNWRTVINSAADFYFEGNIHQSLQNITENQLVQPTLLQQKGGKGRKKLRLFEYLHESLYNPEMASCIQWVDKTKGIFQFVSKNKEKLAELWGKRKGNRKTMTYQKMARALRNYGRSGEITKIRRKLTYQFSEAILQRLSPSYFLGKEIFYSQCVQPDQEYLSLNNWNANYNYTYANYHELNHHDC
Procedure, shortened: as §1

ELF4 = ELF4 (Homo sapiens, UniProt Q99607 1-663); details: protein: recombinant; tags: N-terminal GST; dsDNA, one strand shown
Procedure, shortened: as §1

ELK4 = molecular target: T3, ELK4 (Homo sapiens, UniProt P28324-2 1-405); details: protein: recombinant; tags: N-terminal GST; dsDNA, one strand shown
T3 sequence: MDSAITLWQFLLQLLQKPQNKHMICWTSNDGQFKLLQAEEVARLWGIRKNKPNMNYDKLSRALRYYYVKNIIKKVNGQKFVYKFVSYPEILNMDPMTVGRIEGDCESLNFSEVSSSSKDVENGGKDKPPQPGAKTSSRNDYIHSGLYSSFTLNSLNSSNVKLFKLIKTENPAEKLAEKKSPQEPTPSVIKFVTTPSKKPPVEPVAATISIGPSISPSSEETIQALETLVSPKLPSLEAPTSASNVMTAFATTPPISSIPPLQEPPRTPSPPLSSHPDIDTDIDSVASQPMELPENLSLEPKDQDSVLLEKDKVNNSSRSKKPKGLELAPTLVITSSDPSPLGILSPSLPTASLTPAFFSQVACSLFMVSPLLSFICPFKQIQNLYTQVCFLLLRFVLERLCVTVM
Procedure, shortened: as §1

ETV2 = molecular target: T4, ETV2 (Homo sapiens, UniProt O00321 1-342); details: protein: recombinant; tags: N-terminal GST; dsDNA, one strand shown
T4 sequence: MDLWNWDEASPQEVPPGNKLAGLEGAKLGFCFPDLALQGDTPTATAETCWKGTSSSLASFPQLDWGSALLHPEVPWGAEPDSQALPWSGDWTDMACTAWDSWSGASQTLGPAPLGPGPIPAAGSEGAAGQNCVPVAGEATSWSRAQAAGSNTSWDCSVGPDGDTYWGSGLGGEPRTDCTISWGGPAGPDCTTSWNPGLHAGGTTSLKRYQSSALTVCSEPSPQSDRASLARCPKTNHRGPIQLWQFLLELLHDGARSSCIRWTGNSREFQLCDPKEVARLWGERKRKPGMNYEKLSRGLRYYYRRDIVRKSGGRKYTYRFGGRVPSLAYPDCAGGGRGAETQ
Procedure, shortened: as §1

ELF3 = molecular target: T5, ELF3 (Homo sapiens, UniProt P78545 1-371); details: protein: recombinant; tags: N-terminal GST; dsDNA, one strand shown
T5 sequence: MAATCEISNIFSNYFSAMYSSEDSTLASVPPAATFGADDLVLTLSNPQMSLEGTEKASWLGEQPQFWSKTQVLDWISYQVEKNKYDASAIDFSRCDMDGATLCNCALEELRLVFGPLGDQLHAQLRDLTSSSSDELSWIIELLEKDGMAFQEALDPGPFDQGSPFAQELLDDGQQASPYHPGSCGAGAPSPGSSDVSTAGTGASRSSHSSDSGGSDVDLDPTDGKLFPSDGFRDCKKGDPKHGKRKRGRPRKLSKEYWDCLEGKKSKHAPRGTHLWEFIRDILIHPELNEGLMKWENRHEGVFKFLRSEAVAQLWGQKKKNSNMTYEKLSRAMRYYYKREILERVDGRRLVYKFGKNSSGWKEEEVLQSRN
Procedure, shortened: as §1

CRX = CRX (Homo sapiens, UniProt O43186 1-299); details: protein: recombinant; tags: N-terminal GST; dsDNA, one strand shown
Procedure, shortened: as §1

ETV1 = ETV1 (Homo sapiens, UniProt P50549 1-477); details: protein: recombinant; tags: N-terminal GST; dsDNA, one strand shown
Procedure, shortened: as §1

ERF = molecular target: T6, ERF (Homo sapiens, UniProt P50548 1-548); details: protein: recombinant; tags: N-terminal GST; dsDNA, one strand shown
T6 sequence: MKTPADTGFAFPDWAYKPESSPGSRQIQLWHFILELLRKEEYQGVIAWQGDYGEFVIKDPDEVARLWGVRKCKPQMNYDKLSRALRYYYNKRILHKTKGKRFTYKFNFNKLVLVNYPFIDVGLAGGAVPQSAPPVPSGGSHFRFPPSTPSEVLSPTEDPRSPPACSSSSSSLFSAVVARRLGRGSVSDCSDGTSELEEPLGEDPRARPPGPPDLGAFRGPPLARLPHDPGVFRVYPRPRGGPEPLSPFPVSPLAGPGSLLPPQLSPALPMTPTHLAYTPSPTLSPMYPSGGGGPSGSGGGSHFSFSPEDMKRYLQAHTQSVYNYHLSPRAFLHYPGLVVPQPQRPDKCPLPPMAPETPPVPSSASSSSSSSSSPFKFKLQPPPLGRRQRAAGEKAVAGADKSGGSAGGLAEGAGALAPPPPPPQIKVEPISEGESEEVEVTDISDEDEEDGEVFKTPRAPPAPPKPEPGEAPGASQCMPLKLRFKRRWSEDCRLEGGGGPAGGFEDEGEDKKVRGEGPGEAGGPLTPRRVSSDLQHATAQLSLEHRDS
Procedure, shortened: as §1

ETV3L = molecular target: T7, ETV3L (Homo sapiens, UniProt Q6ZN32 1-361); details: protein: recombinant; tags: N-terminal GST; dsDNA, one strand shown
T7 sequence: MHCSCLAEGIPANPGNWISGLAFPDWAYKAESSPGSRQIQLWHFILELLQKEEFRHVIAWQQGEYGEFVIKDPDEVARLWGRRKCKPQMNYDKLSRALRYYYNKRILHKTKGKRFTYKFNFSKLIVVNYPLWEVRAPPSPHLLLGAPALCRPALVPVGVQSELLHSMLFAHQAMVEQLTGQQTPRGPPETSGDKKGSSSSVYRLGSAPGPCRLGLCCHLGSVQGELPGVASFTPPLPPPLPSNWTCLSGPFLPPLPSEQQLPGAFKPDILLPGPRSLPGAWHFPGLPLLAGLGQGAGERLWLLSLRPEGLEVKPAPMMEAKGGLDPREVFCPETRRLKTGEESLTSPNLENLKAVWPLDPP
Procedure, shortened: as §1

ETS2 = molecular target: T8, ETS2 (Homo sapiens, UniProt P15036 1-469); details: protein: recombinant; tags: N-terminal GST; dsDNA, one strand shown
T8 sequence: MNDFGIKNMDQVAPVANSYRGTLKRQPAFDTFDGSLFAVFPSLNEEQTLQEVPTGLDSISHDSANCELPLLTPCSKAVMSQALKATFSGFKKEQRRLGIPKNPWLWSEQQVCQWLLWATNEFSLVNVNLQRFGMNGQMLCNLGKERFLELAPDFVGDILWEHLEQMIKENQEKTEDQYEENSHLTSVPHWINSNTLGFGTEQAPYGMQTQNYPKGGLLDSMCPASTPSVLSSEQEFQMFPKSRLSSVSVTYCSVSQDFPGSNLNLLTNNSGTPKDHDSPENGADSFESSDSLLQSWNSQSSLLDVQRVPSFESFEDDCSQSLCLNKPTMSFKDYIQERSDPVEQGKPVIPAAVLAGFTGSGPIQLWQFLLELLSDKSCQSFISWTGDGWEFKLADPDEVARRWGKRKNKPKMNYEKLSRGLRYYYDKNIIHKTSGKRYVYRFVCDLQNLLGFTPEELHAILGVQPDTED
Procedure, shortened: as §1

SPDEF = molecular target: T9, SPDEF (Homo sapiens, UniProt O95238 1-335); details: protein: recombinant; tags: N-terminal GST; dsDNA, one strand shown
T9 sequence: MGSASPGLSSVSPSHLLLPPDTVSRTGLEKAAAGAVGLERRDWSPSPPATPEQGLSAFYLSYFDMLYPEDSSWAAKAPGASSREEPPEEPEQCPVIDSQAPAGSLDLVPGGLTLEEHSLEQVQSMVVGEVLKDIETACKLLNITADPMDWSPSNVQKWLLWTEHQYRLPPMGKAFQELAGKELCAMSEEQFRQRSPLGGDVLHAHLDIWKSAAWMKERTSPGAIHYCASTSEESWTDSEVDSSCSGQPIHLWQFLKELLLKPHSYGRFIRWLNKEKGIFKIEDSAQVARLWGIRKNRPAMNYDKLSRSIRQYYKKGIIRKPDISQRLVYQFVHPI
Procedure, shortened: as §1

ETV7 = molecular target: T10, ETV7 (Homo sapiens, UniProt Q9Y603 1-341); details: protein: recombinant; tags: N-terminal GST; dsDNA, one strand shown
T10 sequence: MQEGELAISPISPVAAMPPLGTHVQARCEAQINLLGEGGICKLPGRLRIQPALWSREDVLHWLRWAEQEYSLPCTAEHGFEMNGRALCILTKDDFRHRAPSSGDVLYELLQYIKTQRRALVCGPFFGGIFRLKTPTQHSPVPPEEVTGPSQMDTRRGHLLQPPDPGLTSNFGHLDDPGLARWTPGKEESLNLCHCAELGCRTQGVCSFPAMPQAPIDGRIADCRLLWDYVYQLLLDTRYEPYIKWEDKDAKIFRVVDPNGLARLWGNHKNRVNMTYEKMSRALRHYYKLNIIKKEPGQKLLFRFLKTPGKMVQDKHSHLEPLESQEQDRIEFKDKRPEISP
Procedure, shortened: as §1

ELF5 = molecular target: T11, ELF5 (Homo sapiens, UniProt Q9UKW6-2 1-255); details: protein: recombinant; tags: N-terminal GST; dsDNA, one strand shown
T11 sequence: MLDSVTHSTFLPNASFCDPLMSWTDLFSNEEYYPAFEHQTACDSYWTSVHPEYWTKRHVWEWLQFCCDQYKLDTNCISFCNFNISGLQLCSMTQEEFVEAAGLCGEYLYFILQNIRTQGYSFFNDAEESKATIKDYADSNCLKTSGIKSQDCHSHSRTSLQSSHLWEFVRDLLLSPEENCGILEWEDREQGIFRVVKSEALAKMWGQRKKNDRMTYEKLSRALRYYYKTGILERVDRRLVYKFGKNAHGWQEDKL
Procedure, shortened: as §1

ETV3 = molecular target: T12, ETV3 (Homo sapiens, UniProt P41162-2 1-143); details: protein: recombinant; tags: N-terminal GST; dsDNA, one strand shown
T12 sequence: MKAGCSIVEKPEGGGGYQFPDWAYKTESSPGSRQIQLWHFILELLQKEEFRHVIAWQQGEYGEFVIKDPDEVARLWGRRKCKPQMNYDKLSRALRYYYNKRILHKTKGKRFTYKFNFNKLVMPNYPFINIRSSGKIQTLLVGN
Procedure, shortened: as §1

ETV6 = ETV6 (Homo sapiens, UniProt P41212 1-452); details: protein: recombinant; tags: N-terminal GST; dsDNA, one strand shown
Procedure, shortened: as §1

ETV6, sequence (P41212 whole entry): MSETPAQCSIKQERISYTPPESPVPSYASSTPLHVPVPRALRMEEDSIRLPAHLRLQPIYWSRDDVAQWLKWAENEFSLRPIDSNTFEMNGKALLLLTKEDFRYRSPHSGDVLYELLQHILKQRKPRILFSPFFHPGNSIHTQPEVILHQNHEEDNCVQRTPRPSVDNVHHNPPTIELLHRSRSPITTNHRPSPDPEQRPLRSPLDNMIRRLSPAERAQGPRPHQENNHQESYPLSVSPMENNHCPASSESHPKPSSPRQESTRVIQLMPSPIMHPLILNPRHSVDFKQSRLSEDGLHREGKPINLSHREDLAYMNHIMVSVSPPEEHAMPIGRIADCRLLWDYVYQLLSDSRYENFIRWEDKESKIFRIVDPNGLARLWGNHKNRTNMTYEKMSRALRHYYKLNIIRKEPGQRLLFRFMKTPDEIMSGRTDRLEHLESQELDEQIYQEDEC
HSF1, sequence (Q00613 whole entry): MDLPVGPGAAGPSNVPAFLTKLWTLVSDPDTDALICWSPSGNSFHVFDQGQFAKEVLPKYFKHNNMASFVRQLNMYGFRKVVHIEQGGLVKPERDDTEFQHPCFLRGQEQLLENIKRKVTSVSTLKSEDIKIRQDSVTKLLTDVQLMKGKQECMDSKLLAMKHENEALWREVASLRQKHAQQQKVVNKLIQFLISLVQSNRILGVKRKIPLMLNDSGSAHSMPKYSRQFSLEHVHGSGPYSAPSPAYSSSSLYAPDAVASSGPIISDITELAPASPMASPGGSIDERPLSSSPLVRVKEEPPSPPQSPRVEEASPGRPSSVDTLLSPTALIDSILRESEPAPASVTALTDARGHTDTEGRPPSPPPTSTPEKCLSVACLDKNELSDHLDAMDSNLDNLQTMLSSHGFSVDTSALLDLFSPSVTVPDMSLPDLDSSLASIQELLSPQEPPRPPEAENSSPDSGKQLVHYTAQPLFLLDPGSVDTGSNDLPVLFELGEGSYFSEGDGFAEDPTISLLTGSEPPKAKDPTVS
ETV5, sequence (P41161 whole entry): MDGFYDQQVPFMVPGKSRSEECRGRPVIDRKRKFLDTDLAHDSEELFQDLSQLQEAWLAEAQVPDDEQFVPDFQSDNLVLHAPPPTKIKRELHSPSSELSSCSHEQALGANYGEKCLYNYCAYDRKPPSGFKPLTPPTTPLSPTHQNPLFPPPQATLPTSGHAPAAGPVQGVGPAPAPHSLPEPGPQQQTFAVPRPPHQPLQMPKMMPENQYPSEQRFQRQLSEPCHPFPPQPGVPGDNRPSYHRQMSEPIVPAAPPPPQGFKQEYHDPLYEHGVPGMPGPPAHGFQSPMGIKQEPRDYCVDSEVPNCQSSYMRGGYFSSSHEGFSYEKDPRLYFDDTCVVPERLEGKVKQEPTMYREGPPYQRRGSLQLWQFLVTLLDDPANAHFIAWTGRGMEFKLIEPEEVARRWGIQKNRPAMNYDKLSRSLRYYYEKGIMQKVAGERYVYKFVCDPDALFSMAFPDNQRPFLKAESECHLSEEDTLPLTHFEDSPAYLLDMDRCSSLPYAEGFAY
CRX, sequence (O43186 whole entry): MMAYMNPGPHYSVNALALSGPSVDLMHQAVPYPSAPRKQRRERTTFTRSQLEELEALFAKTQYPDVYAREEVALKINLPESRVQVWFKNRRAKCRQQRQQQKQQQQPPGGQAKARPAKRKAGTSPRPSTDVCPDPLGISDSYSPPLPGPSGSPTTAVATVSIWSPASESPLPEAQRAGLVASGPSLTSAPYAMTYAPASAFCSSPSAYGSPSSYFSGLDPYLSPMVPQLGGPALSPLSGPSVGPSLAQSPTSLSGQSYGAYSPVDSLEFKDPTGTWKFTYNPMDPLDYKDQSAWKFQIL
ELF4, sequence (Q99607 whole entry): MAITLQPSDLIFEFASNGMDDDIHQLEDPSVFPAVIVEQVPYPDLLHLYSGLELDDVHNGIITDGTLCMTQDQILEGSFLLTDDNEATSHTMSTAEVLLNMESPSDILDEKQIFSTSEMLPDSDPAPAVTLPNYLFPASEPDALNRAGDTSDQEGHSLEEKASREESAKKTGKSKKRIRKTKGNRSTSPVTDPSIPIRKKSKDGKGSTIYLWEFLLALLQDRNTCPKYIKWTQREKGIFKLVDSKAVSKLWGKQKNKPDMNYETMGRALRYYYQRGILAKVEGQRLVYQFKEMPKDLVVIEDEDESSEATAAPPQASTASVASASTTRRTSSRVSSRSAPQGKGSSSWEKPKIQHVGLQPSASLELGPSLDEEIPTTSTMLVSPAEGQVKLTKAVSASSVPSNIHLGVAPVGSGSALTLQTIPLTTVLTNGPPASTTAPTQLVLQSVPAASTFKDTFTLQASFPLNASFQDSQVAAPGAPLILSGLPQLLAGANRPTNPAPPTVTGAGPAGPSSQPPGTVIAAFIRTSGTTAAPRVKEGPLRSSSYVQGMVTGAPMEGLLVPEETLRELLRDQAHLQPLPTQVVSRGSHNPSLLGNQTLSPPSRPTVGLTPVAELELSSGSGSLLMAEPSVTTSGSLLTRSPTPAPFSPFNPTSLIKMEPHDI
ETV1, sequence (P50549 whole entry): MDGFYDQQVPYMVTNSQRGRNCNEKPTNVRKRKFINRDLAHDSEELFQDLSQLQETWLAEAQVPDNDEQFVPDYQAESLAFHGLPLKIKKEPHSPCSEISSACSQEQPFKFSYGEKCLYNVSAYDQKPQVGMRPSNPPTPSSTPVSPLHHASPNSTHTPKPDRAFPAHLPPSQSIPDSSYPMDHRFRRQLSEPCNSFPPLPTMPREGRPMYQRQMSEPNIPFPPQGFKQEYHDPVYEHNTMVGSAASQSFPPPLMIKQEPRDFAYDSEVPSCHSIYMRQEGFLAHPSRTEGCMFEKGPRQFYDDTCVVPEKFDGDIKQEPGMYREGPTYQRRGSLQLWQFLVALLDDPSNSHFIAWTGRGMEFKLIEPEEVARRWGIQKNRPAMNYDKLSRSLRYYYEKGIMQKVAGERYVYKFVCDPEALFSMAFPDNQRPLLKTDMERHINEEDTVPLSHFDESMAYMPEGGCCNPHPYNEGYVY

CAAAAT
binding signal (FEV): 1.17 fold enrichment (6-mer frequency, TF over GST control)
binding signal (ETV5): 1.22 fold enrichment (6-mer frequency, TF over GST control)
binding signal (HSF1): 1.2 fold enrichment (6-mer frequency, TF over GST control)
binding signal (SPIC): 1.16 fold enrichment (6-mer frequency, TF over GST control)
binding signal (ELF4): 1.25 fold enrichment (6-mer frequency, TF over GST control)
binding signal (ELK4): 1.23 fold enrichment (6-mer frequency, TF over GST control)
binding signal (ETV2): 1.28 fold enrichment (6-mer frequency, TF over GST control)
binding signal (ELF3): 1.2 fold enrichment (6-mer frequency, TF over GST control)
binding signal (CRX): 1.22 fold enrichment (6-mer frequency, TF over GST control)
binding signal (ETV1): 1.25 fold enrichment (6-mer frequency, TF over GST control)
binding signal (ERF): 1.33 fold enrichment (6-mer frequency, TF over GST control)
binding signal (ETV3L): 1.19 fold enrichment (6-mer frequency, TF over GST control)
binding signal (ETS2): 1.2 fold enrichment (6-mer frequency, TF over GST control)
binding signal (SPDEF): 1.1 fold enrichment (6-mer frequency, TF over GST control)
binding signal (ETV7): 1.28 fold enrichment (6-mer frequency, TF over GST control)
binding signal (ELF5): 1.13 fold enrichment (6-mer frequency, TF over GST control)
binding signal (ETV3): 1.12 fold enrichment (6-mer frequency, TF over GST control)
binding signal (ETV6): 1.26 fold enrichment (6-mer frequency, TF over GST control)
